In PubChem BioAssay (NCI) one finds growth data, which are given here for 33 compounds.

Compounds without any hit were thinned out: in the full panel of roughly 83,000, 20% have a hit.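 For each line, cells grew in 96-well plates with the test compound present at a single concentration for 48 hours.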 The source made the active and inactive calls. Rule for the calls: active = growth percent below 10; inactive = the rest.

The first assay deals with SK-OV-3 ovarian. Kind of assay: NCI-60 one-dose screen, 48 h (100 = growth as untreated, 0 = no growth, -100 = all killed). The settings on record: 10 µM unless noted.
For `O=C(C1CCCCC1)[C@@H]1[C@]2(C(=O)NC3CCCCC32)[C@@H]2CCCN2[C@@]12C(=O)NC1CCC(Cl)CC12` (stereo partly drawn), the growth is -94.1% [100 µM] (active).
Take `N#C/C(=C\c1ccc(-c2cccc(C(F)(F)F)c2)o1)c1ccccc1`: the growth was 84.7% (inactive).
On to `COc1cc(C(=O)n2nc(N3CCOCC3)c3cc(-n4cccc4)ccc32)cc(OC)c1OC`, for which the growth was 72.5% (inactive).
Still for that read-out and setting: as for `COC(=O)c1c2c(c(C)[n+]([O-])c1C)C(=O)C(NCc1ccc(OC)cc1)=CC2=O`, the figure is 99.2% (inactive).
Turning to `CC1=C(CCC(C)NCc2ccc(OCCCN3CCCCC3)cc2)C(C)(C)CCC1` (stereo not drawn), the growth was -74.1% (active).
For the compound `CN1CCN(CCCOc2cccc3nc(Nc4ccc(F)c(F)c4)ccc23)CC1`, the growth was 24.2% (inactive).
Still for that read-out and setting: to `CC1(C)CC[C@]23CC[C@]4(C)[C@H](CC[C@@H]5[C@@]6(C)C/C(=C/c7ccncc7)C(=O)C(C)(C)[C@@H]6CC[C@]54C)[C@H]2[C@H]1OC3` belongs 94.7% (inactive); to `C/C(Cc1ccc(Cl)cc1)=C(\c1ccc(OCCCN(C)C)cc1)c1ccc(OC(=O)Cc2ccccc2)cc1`, 85.6% (inactive).
For the compound `COc1ccc(C(=O)/C=C/c2ccc(N3CCCCC3)cc2)cc1OC`, the growth was 107% (inactive).
On the same count and under the same terms, as for `O=C1Nc2c(C(=O)O)cccc2/C1=N/c1n[nH]c(=S)s1`, the figure is 85.7% (inactive).
On the same count and under the same terms, as for `COC(=O)N1CC(Oc2ccccn2)C2CC1c1ccccc1O2` (stereo not drawn), the figure is 103% (inactive); as for `CN(CCCNC(=O)Cc1ccc2ccc3cccc4ccc1c2c34)CCCNc1cc(-c2ccc3ccccc3c2)nc2ccccc12`, -85.6% (active); as for `CCOC(=O)C(=Cc1ccc(-c2ccccc2)cc1)C(=O)OCC`, 95.6% (inactive).
The same measure, in the same setting: as for `COc1ccc(C(O)c2cc3c(N)c(C(=O)Nc4cccc(Cl)c4C)sc3nc2C)cc1` (stereo not drawn), the figure is 11.6% (inactive).
Consider `Oc1ccc(/C=C/c2ccc(O)cc2)cc1`, for which the growth is 99.7% (inactive).

A further assay has as its system IGROV1 ovarian. The assay is described as above. The settings on record: 10 µM unless noted.
Take `CCN(CC)CCN1C(=O)c2cccc3c(/C=C/CN4C(=O)c5cccc6cccc(c56)C4=O)ccc(c23)C1=O`: the growth was 90.1% (inactive).
Still for that read-out and setting: to `CCN1CCN(C(=O)[C@]23CC[C@@H](C)[C@H](C)[C@@H]2C2=CC[C@@H]4[C@@]5(C)C/C(=C/c6cccnc6)C(=O)C(C)(C)[C@@H]5CC[C@@]4(C)[C@]2(C)CC3)CC1` belongs 50.9% (inactive); to `COc1ccc(C2CC(c3cc(OC)c(OC)c(OC)c3)=NO2)cc1OCCCCOc1cc2c(cc1OC)C(=O)N1CCC[C@H]1C=N2` (stereo partly drawn), -21.5% (active); to `Cn1c(=O)c2[nH]c(SCC(=O)Nc3ccc(C(=O)/C=C/c4ccccc4Cl)cc3)nc2n(C)c1=O`, 100% (inactive).
As for `CC1(C)N=C(N)N=C(N)N1c1cccc(CCc2ccccc2)c1`, the growth was 30.3% (inactive).
On the same count and under the same terms, to `O=C1c2ccccc2C(=O)c2c1c(C(=O)NCc1ccccc1)c1ccccn21` belongs 97.8% (inactive); to `CC1C(/C=N/NC(N)=S)C(C#N)(C#N)C1(C#N)C#N` (stereo not drawn), 109% (inactive); to `NS(=O)(=O)c1ccc(-c2cc(-c3nnc(SCC(=O)Nc4ccc(C(=O)/C=C/c5ccc(Cl)cc5)cc4)n3-c3ccccc3)c3ccccc3n2)cc1`, 99.2% (inactive).
For the compound `CC1(C)CC[C@]2(C(=O)N[C@H](CO)Cc3ccccc3)CC[C@]3(C)C(=CC[C@@H]4[C@@]5(C)CCCNC(C)(C)[C@@H]5CC[C@]43C)[C@@H]2C1`, the growth is 65.1% (inactive).
Regarding `CCCCNc1cc(-c2cn[nH]c2-c2cc(C)cc(OC)c2)nc(-c2cccnc2)n1`, the growth was 115% (inactive).
Regarding `C/C(=N\O)[C@@H]1CC[C@]2(CO)CC[C@]3(C)[C@H](CC[C@@H]4[C@@]5(C)CCCNC(C)(C)[C@@H]5CC[C@]43C)[C@@H]12`, the growth was 65.2% (inactive).
Still for that read-out and setting: as for `CN(C)CCCC1(c2ccc(F)cc2)OCc2cc(-c3cc4ccccc4s3)ccc21` (stereo not drawn), the figure is -28% (active); as for `C=C(C)[C@@H]1CCC[C@]2(C(=O)O)CC[C@]3(C)[C@@H](CC[C@@H]4[C@@]5(C)C/C(=C/c6ccncc6)C(=O)C(C)(C)[C@@H]5CC[C@]43C)[C@@H]12`, 22.6% (inactive).
In the case of `C=Cc1cnc(Nc2ccc(OC)cc2)nc1NCCCNC(=O)C1CCC1`, the growth is 44.6% (inactive).
As to `Cc1ccc(CNc2ccc3nc(CCC(C)C)[nH]c3c2)cc1`, the growth was 77.4% (inactive).
Same read-out and setting: as for `O=c1ccc(=O)n(-c2nc(-c3ccc([N+](=O)[O-])cc3)cs2)[nH]1`, the figure is 99.3% (inactive); as for `CC(=O)OC(c1ccccc1)C1CCOC1=O` (stereo not drawn), 102% (inactive).
On the same count and under the same terms, as for `Cc1ccc(-c2csc(N(C(=O)N3CCN(c4cc5c(cc4F)c(=O)c(C(=O)O)cn5C4CC4)CC3)c3ccccc3)n2)cc1`, the figure is 12.5% (inactive).
